Assay results from PubChem BioAssay AID1159580 (chemical genetic matrix, 2015).
About 2,000 (36%) of roughly 5,500 compounds were called active. About 18% were inconclusive and are not listed. Rule as the data show it: active = normalized growth mostly below about 0.91 (no sharp cut-off); inconclusive = no clear call, values can overlap the other calls; inactive = mostly above about 0.92. The list shows a part of the results.

Assay: chemical genetic growth profiling, strain panel (AID 1159580);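 also: tested at 20 µM; growth read once vehicle control cultures reached saturation at 30 °C; 1 = growth at the plate median or of vehicle wells; lower values mean less growth of the strain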
Settings: growth OD

Measured: normalized growth

CSC1=NCN(Cc2ccccc2)CN1
inactive: S. cerevisiae deletion strains, locus YAL013W, strain DEP1, active compounds read low 0.991 | S. cerevisiae deletion strains, locus YBR229C, strain ROT2, active compounds read low 0.996 | S. cerevisiae deletion strains, locus YDL101C, strain DUN1, active compounds read low 1 | S. cerevisiae deletion strains, locus YDR150W, strain NUM1, active compounds read low 1.01 | S. cerevisiae deletion strains, locus YEL061C, strain CIN8, active compounds read low 0.981 | S. cerevisiae deletion strains, locus YGR078C, strain PAC10, active compounds read low 1 | S. cerevisiae deletion strains, locus YHR030C, strain SLT2, active compounds read low 1.02 | S. cerevisiae deletion strains, locus YHR087W, strain rtc3, active compounds read low 1 | S. cerevisiae deletion strains, locus YJR043C, strain POL32, active compounds read low 1 | S. cerevisiae deletion strains, locus YJR075W, strain HOC1, active compounds read low 0.99 | S. cerevisiae deletion strains, locus YLR039C, strain RIC1, active compounds read low 0.969 | S. cerevisiae deletion strains, locus YLR058C, strain SHM2 (second series), active compounds read low 1.01 | S. cerevisiae deletion strains, locus YLR085C, strain ARP6, active compounds read low 0.954 | S. cerevisiae deletion strains, locus YLR262C, strain YPT6, active compounds read low 0.972 | S. cerevisiae deletion strains, locus YML094W, strain GIM5, active compounds read low 0.981 | S. cerevisiae deletion strains, locus YMR219W, strain ESC1, active compounds read low 0.986 | S. cerevisiae deletion strains, locus YMR263W, strain SAP30, active compounds read low 1 | S. cerevisiae deletion strains, locus YNL153C, strain GIM3, active compounds read low 1.02 | S. cerevisiae deletion strains, locus YNL298W, strain CLA4 (second series), active compounds read low 1 | S. cerevisiae deletion strains, locus YNL322C, strain KRE1, active compounds read low 0.972 | S. cerevisiae deletion strains, locus YNR030W, strain Alg12, active compounds read low 0.977 | S. cerevisiae deletion strains, locus YPL055C, strain LGE1, active compounds read low 1.06 | S. cerevisiae deletion strains, locus YPL241C, strain CIN2, active compounds read low 0.987 | S. cerevisiae deletion strains, locus YPR135W, strain CTF4, active compounds read low 1.1 | S. cerevisiae strains, strain wild type, active compounds read low 0.98
